Test results: the supplement of paper PMC8728848
The entries come from a sample that favours the strongest signals as a whole.

Assays:
Test in all cases: glycan array binding signal (z-score within array); higher = stronger binding
Conditions in all cases: glycan notation: IUPAC condensed, linker removed
[1] = molecular target: GlcNAc(a1-4)Gal(b1-4)GlcNAc(b1-3)Gal(b1-4)GlcNAc(b1-3)Gal(b1-4)GlcNAc
In short: (§1)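 Arrays were curated from the Consortium for Functional Glycomics database, 3228 in total, and kept only where the protein sequence was available. Binding is expressed as a within-array Z-score. This score was averaged across arrays of the same protein sequence at different concentrations or buffers and across linkers, and negative values can be read as non-binding.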

[2] = molecular target: GlcNAc(b1-2)[GlcNAc(b1-4)]Man(a1-3)[GlcNAc(b1-4)][GlcNAc(b1-2)[GlcNAc(b1-6)]Man(a1-6)]Man(b1-4)GlcNAc(b1-4)[Fuc(a1-6)]GlcNAc
In short: as §1

[3] = molecular target: GlcNAc(b1-2)[GlcNAc(b1-6)]Man(a1-6)[GlcNAc(b1-2)Man(a1-3)]Man(b1-4)GlcNAc(b1-4)GlcNAc
In short: as §1

GlcNAc(b1-3)Gal = molecular target: GlcNAc(b1-3)Gal
In short: as §1

[4] = molecular target: GlcNAc(b1-3)Gal(b1-3)GalNAc
In short: as §1

[5] = molecular target: GlcNAc(b1-3)Gal(b1-4)GlcNAc(b1-3)Gal(b1-4)GlcNAc(b1-2)[GlcNAc(b1-3)Gal(b1-4)GlcNAc(b1-3)Gal(b1-4)GlcNAc(b1-6)]Man(a1-6)[GlcNAc(b1-3)Gal(b1-4)GlcNAc(b1-3)Gal(b1-4)GlcNAc(b1-2)Man(a1-3)]Man(b1-4)GlcNAc(b1-4)[Fuc(a1-6)]GlcNAc
In short: as §1

[6] = molecular target: GlcNAc(b1-3)Gal(b1-4)GlcNAc(b1-3)Gal(b1-4)GlcNAc(b1-3)Gal(b1-4)GlcNAc(b1-3)Gal(b1-4)GlcNAc(b1-2)Man(a1-3)[GlcNAc(b1-3)Gal(b1-4)GlcNAc(b1-3)Gal(b1-4)GlcNAc(b1-3)Gal(b1-4)GlcNAc(b1-3)Gal(b1-4)GlcNAc(b1-2)Man(a1-6)]Man(b1-4)GlcNAc(b1-4)GlcNAc
In short: as §1

[7] = molecular target: GlcNAc(b1-3)[GlcNAc(b1-6)]GalNAc
In short: as §1

[8] = molecular target: GlcNAc(b1-4)GlcNAc(b1-4)GlcNAc(b1-4)GlcNAc(b1-4)GlcNAc
In short: as §1

[9] = molecular target: Man(a1-2)Man(a1-2)Man(a1-6)[Man(a1-3)]Man
In short: as §1

Man(a1-2)Man(a1-3)Man = molecular target: Man(a1-2)Man(a1-3)Man
In short: as §1

[10] = molecular target: Man(a1-2)Man(a1-6)[Man(a1-3)]Man(a1-6)[Man(a1-2)Man(a1-2)Man(a1-3)]Man(b1-4)GlcNAc(b1-4)GlcNAc
In short: as §1

[11] = molecular target: Neu5Ac(a2-3)Gal(b1-3)GalNAc(b1-3)Gal(a1-4)Gal(b1-4)Glc
In short: as §1

[12] = molecular target: Neu5Ac(a2-3)Gal(b1-3)GlcNAc(b1-6)GalNAc
In short: as §1

[13] = molecular target: Neu5Ac(a2-3)Gal(b1-4)GlcNAc(b1-3)Gal(b1-4)GlcNAc
In short: as §1

[14] = molecular target: Neu5Ac(a2-3)Gal(b1-4)[Fuc(a1-3)]GlcNAc(b1-3)GalNAc
In short: as §1

[15] = molecular target: Neu5Ac(a2-6)Gal(b1-4)GlcNAc(b1-2)Man(a1-3)[GlcNAc(b1-4)][Neu5Ac(a2-6)Gal(b1-4)GlcNAc(b1-2)Man(a1-6)]Man(b1-4)GlcNAc(b1-4)GlcNAc
In short: as §1

[16] = molecular target: Neu5Ac(a2-6)Gal(b1-4)GlcNAc(b1-2)Man(a1-6)Man(b1-4)GlcNAc(b1-4)GlcNAc
In short: as §1

[17] = molecular target: Neu5Ac(a2-6)Gal(b1-4)GlcNAc(b1-3)Gal(b1-4)GlcNAc(b1-3)Gal(b1-4)GlcNAc(b1-2)Man(a1-3)[Neu5Ac(a2-6)Gal(b1-4)GlcNAc(b1-3)Gal(b1-4)GlcNAc(b1-3)Gal(b1-4)GlcNAc(b1-2)Man(a1-6)]GalNAc
In short: as §1

[18] = molecular target: Neu5Ac(a2-8)Neu5Ac(a2-3)Gal(b1-3)GalNAc(b1-4)[Neu5Ac(a2-8)Neu5Ac(a2-3)]Gal(b1-4)Glc
In short: as §1

[19] = molecular target: Neu5Ac(a2-8)Neu5Ac(a2-3)Gal(b1-4)Glc
In short: as §1

[20] = molecular target: Neu5Ac(a2-8)Neu5Ac(a2-8)Neu5Ac(a2-3)[GalNAc(b1-4)]Gal(b1-4)Glc
In short: as §1

[21] = molecular target: Neu5Gc(a2-3)Gal(b1-3)[Fuc(a1-4)]GlcNAc
In short: as §1

[22] = molecular target: Neu5Gc(a2-3)Gal(b1-4)[Fuc(a1-3)]GlcNAc
In short: as §1

B1: SJCP3842 (Schistosoma japonicum) (protein)
chain: MFKMRIINLVNISTVLLLINLLQTKSRLVGKENGFMLTVSIYGAQLSDKMTSVPVSWTIDYEDPEKSAFKKLVTDSCDTFSEYVKSQIPKGSVDGQCTSHIFQRPGSGSGVSISLTLSFIYVDVTQPDTVALKTELEKHFANFVTIHSHKITQAQFRINQKAIVIPTGDKDAIDGSKWKIIAIIALVALAIVVIGGFIYICVK
- glycan array binding signal (z-score) [1]: 2.47
- glycan array binding signal (z-score) [2]: 0.364
- glycan array binding signal (z-score) [3]: -0.597
- glycan array binding signal (z-score) (GlcNAc(b1-3)Gal): -1.01
- glycan array binding signal (z-score) [4]: -0.211
- glycan array binding signal (z-score) [5]: 1.43
- glycan array binding signal (z-score) [6]: -0.488
- glycan array binding signal (z-score) [7]: -0.578
- glycan array binding signal (z-score) [8]: 0.984
- glycan array binding signal (z-score) [9]: -0.903
- glycan array binding signal (z-score) (Man(a1-2)Man(a1-3)Man): -1.03
- glycan array binding signal (z-score) [10]: -0.995
- glycan array binding signal (z-score) [11]: 0.587
- glycan array binding signal (z-score) [12]: 1.36
- glycan array binding signal (z-score) [13]: 1.89
- glycan array binding signal (z-score) [14]: 2.37
- glycan array binding signal (z-score) [15]: -0.194
- glycan array binding signal (z-score) [16]: 2.88
- glycan array binding signal (z-score) [17]: 4.64
- glycan array binding signal (z-score) [18]: 3.14
- glycan array binding signal (z-score) [19]: -1.34
- glycan array binding signal (z-score) [20]: 0.881
- glycan array binding signal (z-score) [21]: -0.715
- glycan array binding signal (z-score) [22]: 0.854
